Records with an inconclusive call do not appear. Values without a mark were called inactive. The source made the active and inactive calls. Calls follow the shape of the dose curve; as a rule, active = well fitted activation curve with a large enough effect in the repeat runs; inconclusive = weak or mixed curves; inactive = no such curve, though single readings can be large or run the other way.
Assay: qHTS assay for small molecules that induce genotoxicity in human embryonic kidney cells expressing luciferase-tagged ATAD5 (AID 651632); also: nearly all actives have a fitted effect of over 15% in size
Conditions: HEK293T ATAD5-luciferase induction, 16 h; series mostly up to 83.3 µM; activation: at the top concentration
Source text: U.S. Tox21 Program National Center for Advancing Translational Sciences [NCATS] NIH Chemical Genomics Center [NCGC] U.S. Environmental Protection Agency [EPA] National Institutes of Environmental Health Sciences [NIEHS] National Toxicology Program [NTP] U.S. Food and Drug Administration [FDA] Tox21 Assay Overview: As cancer cells divide rapidly and during every cell division they need to duplicate their genome by DNA replication. The failure to do so results in the cancer cell death. Based on this concept, many chemotherapeutic agents were developed but have limitations such as low efficacy and severe side effects etc. A new cell based assay was developed to find the compounds that effectively block DNA replication either by directly damaging DNA or by inhibiting other cellular mechanisms. Enhanced Level of Genome Instability Gene 1 (ELG1; human ATAD5) protein levels increase in response to various types of DNA damage. Using a luciferase reporter-gene tagged with ATAD5, a cell-based assay [developed by Kyungjae Myung, NHGRI, NIH] was used to measure the induction of ATAD5 in human embryonic kidney cells (HEK293T). So, increase in luciferase activity can be used to identify the compounds that cause genetic stress.
Tox21 Assay Protocol Summary: For genotoxicity screening, 2,000 cells in 5 uL/well were dispensed into white, solid-bottom 1536-well plates using a Multidrop Combi (Thermo Scientific) dispenser. Following transfer of 23 nL compound or DMSO vehicle by a pin tool, the plates were incubated 16 hr at 37C and 5% CO2. 5 ul Amplite (AAT Bioquest, Inc.) was then added to each plate and following 30 min incubation at room temperature, luciferase activity was quantified on a ViewLux CCD-based plate reader.
% is scaled to controls: 0 for no effect and ±100 for the full control effect.

Row | Compound | outcome | activation
1 | CCOC(=O)CC(SP(=S)(OC)OC)C(=O)OCC (stereo not given) | inactive | –
2 | COc1ccc2c(C(=O)c3ccc(Cl)cc3)c(C)n(CC(=O)O)c2c1 | – | 1.67%
3 | C=C(Cl)CSC(=S)N(CC)CC | – | -4.71% [at 95.3 µM]
4 | CCOC(=O)N(C)N=O | – | 1.89%
5 | NC(=O)CS(=O)C(c1ccccc1)c1ccccc1 (stereo not given) | – | -1.18%
6 | COc1cc(CCN)cc(OC)c1OC | – | 2.16% [at 95.3 µM]
7 | C=CC=O | – | 0.905% [at 95.3 µM]
8 | CCOC(=O)NC(C)(C)Cc1ccc(Cl)cc1 | – | 3.03%
9 | CCCN1CCC[C@@H]2Cc3[nH]ncc3C[C@H]21 | – | -2.01%
10 | Cc1ccc2cc(C)ccc2c1 | – | -0.737%
11 | C=CCCC#N | – | 1.07%
12 | COC(=O)[C@@H](N)CCCN/C(N)=N/[N+](=O)[O-] | – | 0.659%
13 | C[N+]1(C)CCCCC1 | – | 1.68%
14 | CCOc1cc(OP(=S)(OC)OC)nc(CC)n1 | – | 1.26%
15 | S=C=S | inactive | –
16 | CCN[C@@H](C)Cc1cccc(C(F)(F)F)c1 | – | 1.96%
17 | CCN(CCO)CCO | – | 3.02%
18 | CN(C)C(=O)Oc1cc(OC(=O)N(C)C)cc(C(O)CNC(C)(C)C)c1 (stereo not given) | – | 1.33% [at 39.1 µM]
19 | CC(C)(C)NC[C@H](O)c1ccc(O)cc1Cl | – | 5.97%
20 | O=C(O)CBr | – | -3.95%

Row | Compound | outcome | activation
21 | CCN(CC)C1CCCCC1 | – | 1.12%
22 | CCC1(c2cccc(O)c2)CCCCN(C)C1 (stereo not given) | – | -1.41% [at 39.1 µM]
23 | CS(=O)(=O)c1ccc(C(=O)C2C(=O)CCCC2=O)c(Cl)c1COCC(F)(F)F | – | 2.88%
24 | CC(C)[N+](C)(CCC(C(N)=O)(c1ccccc1)c1ccccc1)C(C)C | – | 1.65% [at 39.1 µM]
25 | CCc1cc(OC)c(C[C@H](C)N)cc1OC | – | -4.09% [at 95.3 µM]
26 | O=S1(=O)OCCO1 | – | 1.53% [at 95.3 µM]
27 | CCOP(=O)(CN(CCO)CCO)OCC | – | 0.492%
28 | C[C@H](CN1CCOCC1)C(C(=O)N1CCCC1)(c1ccccc1)c1ccccc1 | – | -8.42% [at 95.3 µM]
29 | CCCOc1nn(C(=O)NS(=O)(=O)c2ccccc2C(=O)OC)c(=O)n1C | – | 6.69%
30 | CCCOC(=O)Cc1ccc(OCC(=O)N(CC)CC)c(OC)c1 | – | 0.4%
31 | c1ccc2c(c1)CCNC2 | – | -1.77% [at 95.3 µM]
32 | CON(C)C(=O)Nc1ccc(Br)cc1 | – | 3.31%
33 | Cc1ccc(Cl)c(O)c1 | – | 0.358%
34 | CCOC(=O)C(SP(=S)(OC)OC)c1ccccc1 (stereo not given) | – | -4.1%
35 | O=C(Cl)OCc1ccccc1 | – | 1.82% [at 95.3 µM]
36 | O=C1CC(=O)NC(=O)N1 | – | 1.6%
37 | CCSC(=O)Cl | – | -0.899% [at 95.3 µM]
38 | CC[C@@H](CO)NC(=O)[C@@H]1C=C2c3cccc4c3c(cn4C)C[C@H]2N(C)C1 | – | -5.52%
39 | Cn1c(CCCC(=O)O)nc2cc(N(CCCl)CCCl)ccc21 | – | -0.337%
40 | CCOC1Oc2ccc(OS(C)(=O)=O)cc2C1(C)C (stereo not given) | – | -6.02%

— PubChem BioAssay (Tox21)
